Data on 14 compounds can be found in ChEMBL document CHEMBL1961873, “Compounds: GSK PKIS; Assays: Nanosyn kinase panel” (2012).

One may read the inhibition as the drop in the measured response relative to a control, in per cent.

For experiment [1], the target named is T1, Aurora kinase A (Homo sapiens) (UniProt O14965).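 Also: values are mean percent inhibition.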
T1 sequence (whole entry): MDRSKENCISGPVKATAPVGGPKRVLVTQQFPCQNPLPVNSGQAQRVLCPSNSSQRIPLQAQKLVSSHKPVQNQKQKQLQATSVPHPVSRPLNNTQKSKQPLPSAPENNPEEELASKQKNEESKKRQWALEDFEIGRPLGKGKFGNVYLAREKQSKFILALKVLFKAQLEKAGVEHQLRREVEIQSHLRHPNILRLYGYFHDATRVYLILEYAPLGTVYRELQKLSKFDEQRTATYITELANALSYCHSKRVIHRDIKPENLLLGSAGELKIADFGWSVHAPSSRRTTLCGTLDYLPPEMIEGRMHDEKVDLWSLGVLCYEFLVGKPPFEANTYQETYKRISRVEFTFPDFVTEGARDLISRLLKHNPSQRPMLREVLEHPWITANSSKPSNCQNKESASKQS
To be noted: at 1 µM.

Experiment [2] addresses Aurora kinase B (Homo sapiens) (UniProt Q96GD4). Conditions: at 0.1 µM.
For experiment [3] the target is unchanged. Conditions: at 1 µM.
For experiment [4], the target named is T2, Aurora kinase C (Homo sapiens) (UniProt Q9UQB9).
T2 sequence (whole entry): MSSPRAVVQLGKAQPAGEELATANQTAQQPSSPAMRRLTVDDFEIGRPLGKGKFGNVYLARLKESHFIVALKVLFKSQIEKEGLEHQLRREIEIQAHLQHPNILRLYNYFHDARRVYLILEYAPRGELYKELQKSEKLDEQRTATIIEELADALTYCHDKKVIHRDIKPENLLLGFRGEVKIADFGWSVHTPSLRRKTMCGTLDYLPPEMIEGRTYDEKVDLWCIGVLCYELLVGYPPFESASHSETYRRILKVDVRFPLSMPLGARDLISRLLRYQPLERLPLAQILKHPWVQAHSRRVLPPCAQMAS
To be noted: at 0.1 µM.

Experiment [5] addresses T2, Aurora kinase C (Homo sapiens). Conditions: at 1 µM.
For experiment [6], the target named is Serine/threonine-protein kinase 10 (Homo sapiens) (UniProt O94804). To be noted: at 0.1 µM.
Chain of Serine/threonine-protein kinase 10 (Homo sapiens) (O94804 whole entry, looked up): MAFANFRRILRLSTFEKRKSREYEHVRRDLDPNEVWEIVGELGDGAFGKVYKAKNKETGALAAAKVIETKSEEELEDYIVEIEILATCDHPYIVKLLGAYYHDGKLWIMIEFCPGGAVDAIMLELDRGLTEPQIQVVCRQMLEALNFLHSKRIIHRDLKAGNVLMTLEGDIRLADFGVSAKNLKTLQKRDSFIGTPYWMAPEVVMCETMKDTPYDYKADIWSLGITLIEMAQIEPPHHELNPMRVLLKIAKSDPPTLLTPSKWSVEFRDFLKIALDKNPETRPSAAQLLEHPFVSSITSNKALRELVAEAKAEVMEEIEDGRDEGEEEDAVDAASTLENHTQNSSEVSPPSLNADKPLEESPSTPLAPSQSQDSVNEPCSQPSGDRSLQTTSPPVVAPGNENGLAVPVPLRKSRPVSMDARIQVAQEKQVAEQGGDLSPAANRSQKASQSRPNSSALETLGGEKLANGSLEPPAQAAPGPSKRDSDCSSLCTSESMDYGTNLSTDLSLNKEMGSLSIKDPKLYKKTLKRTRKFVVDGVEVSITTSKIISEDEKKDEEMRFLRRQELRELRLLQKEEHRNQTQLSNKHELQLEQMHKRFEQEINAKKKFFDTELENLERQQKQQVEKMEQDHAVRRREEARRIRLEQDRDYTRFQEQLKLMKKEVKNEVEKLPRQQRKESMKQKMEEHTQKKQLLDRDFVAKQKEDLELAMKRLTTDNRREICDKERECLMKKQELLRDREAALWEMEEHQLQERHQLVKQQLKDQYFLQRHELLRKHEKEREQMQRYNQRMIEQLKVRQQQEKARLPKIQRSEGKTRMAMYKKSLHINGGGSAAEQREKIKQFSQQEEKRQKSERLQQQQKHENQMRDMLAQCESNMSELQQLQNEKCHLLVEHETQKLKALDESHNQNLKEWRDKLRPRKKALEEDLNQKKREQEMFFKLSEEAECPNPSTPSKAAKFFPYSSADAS
Experiment [7] shares this target. Conditions: at 1 µM.
The target of experiment [8] is T3, Mitogen-activated protein kinase kinase kinase kinase 2 (Homo sapiens) (UniProt Q12851).
T3 sequence (whole entry): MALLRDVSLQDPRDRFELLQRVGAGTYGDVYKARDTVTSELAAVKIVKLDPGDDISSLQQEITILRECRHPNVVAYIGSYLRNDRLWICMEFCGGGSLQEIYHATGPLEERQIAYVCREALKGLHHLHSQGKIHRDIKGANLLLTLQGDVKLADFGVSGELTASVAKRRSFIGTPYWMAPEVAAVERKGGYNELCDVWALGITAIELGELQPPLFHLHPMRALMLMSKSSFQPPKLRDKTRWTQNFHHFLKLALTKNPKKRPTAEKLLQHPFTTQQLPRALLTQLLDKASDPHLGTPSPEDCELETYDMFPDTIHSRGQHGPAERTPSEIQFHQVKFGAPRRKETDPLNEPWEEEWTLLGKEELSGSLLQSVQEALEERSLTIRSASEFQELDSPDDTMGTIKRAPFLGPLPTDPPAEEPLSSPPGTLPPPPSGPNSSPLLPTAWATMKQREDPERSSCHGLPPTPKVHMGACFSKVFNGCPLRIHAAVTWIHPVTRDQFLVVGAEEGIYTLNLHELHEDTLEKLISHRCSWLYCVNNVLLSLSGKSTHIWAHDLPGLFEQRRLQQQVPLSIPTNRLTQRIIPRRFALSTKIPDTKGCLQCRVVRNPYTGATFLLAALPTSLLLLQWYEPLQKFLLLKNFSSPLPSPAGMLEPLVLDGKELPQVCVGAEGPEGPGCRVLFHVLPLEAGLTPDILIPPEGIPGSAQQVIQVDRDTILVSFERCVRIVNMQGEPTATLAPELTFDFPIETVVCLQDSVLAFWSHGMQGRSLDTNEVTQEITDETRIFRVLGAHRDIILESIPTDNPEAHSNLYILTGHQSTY
To be noted: at 0.1 µM.

The target of experiment [9] is T3, Mitogen-activated protein kinase kinase kinase kinase 2 (Homo sapiens). To be noted: at 1 µM.
Experiment [10] has as its target Mitogen-activated protein kinase kinase kinase kinase 4 (Homo sapiens) (UniProt O95819). To be noted: at 0.1 µM.

Chain of Aurora kinase B (Homo sapiens) (Q96GD4 whole entry): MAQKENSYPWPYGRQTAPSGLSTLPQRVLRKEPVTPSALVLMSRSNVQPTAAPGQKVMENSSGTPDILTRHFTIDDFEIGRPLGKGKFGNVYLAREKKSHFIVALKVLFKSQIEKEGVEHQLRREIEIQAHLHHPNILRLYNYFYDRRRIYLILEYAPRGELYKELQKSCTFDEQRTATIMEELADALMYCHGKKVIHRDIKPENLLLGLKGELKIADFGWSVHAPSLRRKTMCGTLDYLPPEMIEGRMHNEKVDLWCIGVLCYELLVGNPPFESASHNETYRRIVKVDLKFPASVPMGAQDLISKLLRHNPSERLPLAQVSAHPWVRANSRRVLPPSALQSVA
Chain of Mitogen-activated protein kinase kinase kinase kinase 4 (Homo sapiens) (O95819 2-1239 limits assumed): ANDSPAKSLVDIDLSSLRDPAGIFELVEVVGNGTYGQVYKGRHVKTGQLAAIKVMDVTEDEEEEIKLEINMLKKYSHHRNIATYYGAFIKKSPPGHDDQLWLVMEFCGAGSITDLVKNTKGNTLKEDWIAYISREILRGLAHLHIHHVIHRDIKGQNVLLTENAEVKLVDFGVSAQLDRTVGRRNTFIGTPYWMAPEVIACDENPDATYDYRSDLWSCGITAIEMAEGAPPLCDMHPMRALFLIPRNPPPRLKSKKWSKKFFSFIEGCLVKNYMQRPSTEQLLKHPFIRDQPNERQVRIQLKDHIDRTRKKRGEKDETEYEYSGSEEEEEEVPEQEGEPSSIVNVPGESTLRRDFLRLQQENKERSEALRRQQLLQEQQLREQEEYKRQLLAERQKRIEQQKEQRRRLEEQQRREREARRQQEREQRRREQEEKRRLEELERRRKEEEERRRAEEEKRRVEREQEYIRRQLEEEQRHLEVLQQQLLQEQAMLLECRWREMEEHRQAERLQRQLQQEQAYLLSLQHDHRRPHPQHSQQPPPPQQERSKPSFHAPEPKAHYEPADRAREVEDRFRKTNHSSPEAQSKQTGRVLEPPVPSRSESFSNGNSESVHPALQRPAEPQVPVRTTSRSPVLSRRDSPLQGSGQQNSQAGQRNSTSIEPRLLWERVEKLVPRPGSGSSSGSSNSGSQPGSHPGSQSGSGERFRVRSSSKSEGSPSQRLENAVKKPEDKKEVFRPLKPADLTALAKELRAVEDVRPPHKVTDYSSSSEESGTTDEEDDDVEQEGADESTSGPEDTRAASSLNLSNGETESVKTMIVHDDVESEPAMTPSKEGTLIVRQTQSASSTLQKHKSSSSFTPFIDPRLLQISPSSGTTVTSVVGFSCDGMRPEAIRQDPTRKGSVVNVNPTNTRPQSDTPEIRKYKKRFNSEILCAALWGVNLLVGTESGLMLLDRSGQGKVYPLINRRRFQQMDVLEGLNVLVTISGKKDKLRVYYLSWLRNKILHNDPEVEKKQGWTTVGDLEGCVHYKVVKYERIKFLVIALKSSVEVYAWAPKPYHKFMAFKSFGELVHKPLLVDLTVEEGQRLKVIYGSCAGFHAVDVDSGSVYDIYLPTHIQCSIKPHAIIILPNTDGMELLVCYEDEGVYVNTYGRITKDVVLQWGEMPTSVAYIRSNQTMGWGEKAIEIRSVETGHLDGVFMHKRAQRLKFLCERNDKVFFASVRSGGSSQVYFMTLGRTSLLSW

As for `O=C(Nc1n[nH]c2cc(-c3cc(F)ccc3F)ccc12)C1CC1`, the inhibition in experiment [1] was 18.1%; in experiment [2], 2.4%; in experiment [3], 6.93%; in [4], 0.12%; in experiment [5], 8.07%; in [6], 4.84%. Also, the inhibition in experiment [7] came out at 13.1%; in experiment [8], 0.39%; in [9] it was 5.06%; in experiment [10], 16.4%.
For the compound `Fc1ccc(-c2nc3n(c2-c2ccncc2)CCS3)cc1`, the inhibition in experiment [1] was 1.43%; in experiment [2], -0.42%; in experiment [3] it was 2.92%; in [4] it was -1.97%; in experiment [5] it was 13.6%; in experiment [6], 1.88%. Also, the inhibition in [7] stood at 6.87%; in experiment [8] it was 1.36%; in [9], 6.73%; in [10], 5.82%.
Turning to `O=C1Nc2ccccc2/C1=C/Nc1ccc(-n2cncn2)cc1`, the inhibition in experiment [1] stood at 36.3%; in [2], 6.72%; in [3] it was 27.7%; in experiment [4], 3.93%; in experiment [5], 44.8%; in [6] it was 4.16%. For the same compound, the inhibition in [7] stood at 12.6%; in experiment [8], 2.9%; in experiment [9], 12.6%; in experiment [10], 18.5%.
For `COc1cc2ncn(-c3cc(OCc4ccccc4C(F)(F)F)c(C(C)=O)s3)c2cc1OC`, the inhibition in experiment [1] came out at 4.46%; in experiment [2], 7.82%; in experiment [3], 9.68%; in [4] it was 3%; in experiment [5] it was 11.9%; in [6], 10.5%. For the same compound, the inhibition is 42.8% in [7], 2.18% in experiment [8], 7.42% in experiment [9] and 4.05% in [10].
As for `Fc1ccc(-c2ncn(C3CCNCC3)c2-c2ccnc(Oc3ccc(F)c(F)c3)n2)cc1`, the inhibition in experiment [1] is -0.3%; in experiment [2] it was -1.34%; in experiment [3] it was 1.81%; in [4], -2.62%; in experiment [5], 4.92%; in [6] it was 4.63%. Moreover, the inhibition in experiment [7] is 8.33%; in experiment [8] it was 1.35%; in [9], 3.76%; in experiment [10] it was 9.16%.
Turning to `FC(F)(F)c1cccc(Nc2nccc(-c3cnn4nc(-c5ccccc5)ccc34)n2)c1`, the inhibition in experiment [1] was 3.33%; in experiment [2], 2.71%; in experiment [3], 8.1%; in experiment [4], 1.82%; in experiment [5], 10.2%; in [6], 3.86%. Further, the inhibition in [7] was found to be 5.68%; in experiment [8] it was 0.58%; in [9], 2.4%; in experiment [10], 2.1%.
Regarding `NC(=O)c1ccc(Oc2nccc(-c3c(-c4ccc(F)cc4)ncn3C3CCNCC3)n2)cc1`, the inhibition in [1] worked out at 2.99%; in [2] it was 2.63%; in experiment [3] it was 3.74%; in experiment [4], 2.2%; in experiment [5] it was 0.43%; in experiment [6] it was 7.75%. In addition, the inhibition in experiment [7] was 8.82%; in experiment [8], -0.61%; in [9] it was 1.55%; in experiment [10], 1.45%.
For `Cc1ccc(C(=O)NC(C)C)cc1-c1ccc(C(=O)NCC2CC2)cc1`, the inhibition in experiment [1] is -2.53%; in experiment [2], -0.47%; in experiment [3] it was 2.24%; in experiment [4] it was -0.96%; in [5] it was 1.27%; in experiment [6], -2.21%. Besides, the inhibition in experiment [7] was -5.65%; in experiment [8], -0.39%; in experiment [9], 1.59%; in experiment [10], -2.82%.
As for `COc1ccc(-c2ccc3c(NC(=O)C4CC4)n[nH]c3n2)cc1`, the inhibition in experiment [1] was 9.18%; in experiment [2], 3.59%; in [3], 5.77%; in experiment [4], -5.01%; in [5] it was 8.55%; in experiment [6], 4.51%. Also, the inhibition in experiment [7] was determined as 8.53%; in experiment [8] it was 1.22%; in [9], 0.37%; in experiment [10] it was 5.28%.
Take `COc1cccc(-n2cnc3c(N/N=C/c4ccncc4)ncnc32)c1`: the inhibition is 13% in [1]; 0.64% in experiment [2]; 7.54% in experiment [3]; 0.73% in experiment [4]; -1.49% in experiment [5]; 4.49% in experiment [6]. For the same compound, the inhibition in experiment [7] worked out at 16.3%; in experiment [8], 1.19%; in [9] it was 1.25%; in experiment [10], 1.22%.
With `C[C@@H](Oc1cc(-n2cnc3ccc(OCC4CCN(C)CC4)cc32)sc1C(N)=O)c1ccccc1Cl`, the inhibition in experiment [1] is 6.43%; in experiment [2], 4.49%; in [3], 5.33%; in experiment [4], -0.3%; in experiment [5] it was 3%; in experiment [6], 63.3%. Also, the inhibition in experiment [7] is 86.9%; in experiment [8], 2.59%; in [9], 13.9%; in [10] it was 4.27%.
With `Cc1nnc(-c2ccc(C)c(-c3ccc(C(=O)NCc4ccc(Cl)cc4)cc3)c2)o1`, the inhibition in experiment [1] was -4.05%; in experiment [2], -0.69%; in [3] it was -2.09%; in experiment [4], -2.03%; in experiment [5] it was -9.49%; in experiment [6], 2.71%. In addition, the inhibition was found to be 6.75% in experiment [7], 1.46% in experiment [8], 1.6% in experiment [9] and 5.65% in experiment [10].
For the compound `COc1cc(Nc2ncc(-c3ccccc3)o2)cc(OC)c1OC`, the inhibition in experiment [1] is 75.5%; in experiment [2] it was 10.1%; in [3], 50%; in [4], 8.67%; in experiment [5], 71.8%; in [6] it was 1.37%. Moreover, the inhibition in experiment [7] worked out at 11.1%; in experiment [8] it was 2.15%; in experiment [9] it was 11.5%; in experiment [10] it was 2.13%.
In the case of `CN(C)c1ccc2c(c1)/C(=C/Nc1ccc(S(N)(=O)=O)cc1)C(=O)N2`, the inhibition turned out to be 50.7% in experiment [1]; 4.95% in experiment [2]; 30.4% in experiment [3]; 17.9% in experiment [4]; 48% in experiment [5]; 3% in experiment [6]. Further, the inhibition in experiment [7] amounted to 18.1%; in experiment [8] it was 5.66%; in experiment [9], 29.9%; in experiment [10], 23.9%.
